# Measurements as given in the antibiotic and cytotoxicity screens of Wong et al. (2023).
# The campaign covered roughly 39,000 compounds. About 3,300 (8.5%) were called active. This excerpt belongs to a sample that is enriched for actives.
# System: HepG2
# Assay: cytotoxicity call (relative viability < 0.9)
# Conditions: 10 µM
row,Structure (SMILES),cytotoxicity call
1,COc1ccc(CN2CCN(C(c3ccc(F)cc3)c3ccc(F)cc3)CC2)c(OC)c1OC.Cl,active
2,C[C@H]1CN([C@@H](C)CO)C(=O)c2cc(NC(=O)Nc3ccc4c(c3)OCO4)ccc2O[C@@H]1CN(C)C(=O)Nc1ccc(C(F)(F)F)cc1,inactive
3,COc1ccc(NC(=O)Nc2ccc3c(c2)[C@@H]2C[C@@H](CC(=O)NCC(F)(F)F)O[C@@H](CO)[C@@H]2O3)cc1,inactive
4,C[C@H](CO)N1C[C@H](C)[C@H](CN(C)Cc2ccc(Cl)c(Cl)c2)Oc2ccc(NC(=O)Nc3cccc4ccccc34)cc2CC1=O,inactive
5,O=C(OC[C@H]1O[C@@H](OC(=O)c2cc(O)c(O)c(O)c2)[C@H](OC(=O)c2cc(O)c(O)c(O)c2)[C@@H](OC(=O)c2cc(O)c(O)c(O)c2)[C@@H]1OC(=O)c1cc(O)c(O)c(O)c1)c1cc(O)c(O)c(O)c1,active
6,CC/1=C(CCC(=O)O)/C/2=C/c3[nH]c(c(c3CCC(=O)O)C)/C=C/3\N=C(/C=C/4\N=C(\C=C1/N2)C(=C4C)C=C)C(=C3C)C=C,active
7,Cc1ccc(S(=O)(=O)NC2=NCN(CCN3CCOCC3)CN2)cc1,inactive
8,O=C(NCc1nc2ccccc2[nH]1)C1=C[C@H](c2ccc(Br)cc2)C[C@H](OCc2ccc(CO)cc2)O1,inactive
9,C[C@H]1CN([C@@H](C)CO)C(=O)CCCn2nncc2CO[C@H]1CN(C)C(=O)c1ccc(N2CCN(C)CC2)cc1,inactive
10,COc1ccc(S(=O)(=O)Nc2ccc3c(c2)CC(=O)N([C@H](C)CO)C[C@@H](C)[C@H](CN(C)S(=O)(=O)c2cccs2)O3)cc1,inactive
11,C[C@@H]1CN([C@@H](C)CO)C(=O)CCCn2nncc2CO[C@H]1CN(C)C(=O)c1ccc(N2CCN(C)CC2)cc1,inactive
12,OCc1ccccc1O,inactive
13,C=C(CO)C(=O)O[C@H]1C[C@@]2(C)OC(=O)/C(=C/C)[C@]2(O)CC[C@@]2(C)CC(=O)[C@]1(C(=C)C(=O)OC)O2,inactive
14,C[C@H]1CN([C@@H](C)CO)C(=O)Cc2cc(NC(=O)C3CC3)ccc2O[C@@H]1CN(C)Cc1ccc2c(c1)OCO2,inactive
15,Cc1ccc(S(=O)(=O)N(C)C[C@H]2OCCCC[C@@H](C)Oc3ccc(NC(=O)NC4CCCCC4)cc3C(=O)N([C@@H](C)CO)C[C@H]2C)cc1,inactive
16,C[C@H](CO)N1C[C@H](C)[C@H](CN(C)Cc2ccc(C(F)(F)F)cc2)Oc2ccc(NC(=O)Cc3cn(C)c4ccccc34)cc2CC1=O,inactive
17,COc1cccc(S(=O)(=O)Nc2ccc3c(c2)[C@@H]2C[C@@H](CC(=O)NCc4cccc(F)c4)O[C@@H](CO)[C@@H]2O3)c1,inactive
18,C[C@H](CO)N1C[C@H](C)[C@@H](CN(C)Cc2ccc(Oc3ccccc3)cc2)Oc2ccc(NC(=O)Nc3cccc4ccccc34)cc2CC1=O,active
19,O=C(CN1CCOCC1)N[C@H]1CC[C@@H](CCNC(=O)C2CCC2)O[C@@H]1CO,inactive
20,CN1CCN(C(=O)C[C@H]2CC[C@@H]3[C@@H](COc4ccc(NC(=O)c5cccs5)cc4C(=O)N3C)O2)CC1,inactive
21,COc1ccc(S(=O)(=O)Nc2ccc3c(c2)C(=O)N([C@@H](C)CO)C[C@@H](C)[C@H](CN(C)C(=O)c2ccccc2)OCCCC[C@H](C)O3)cc1,inactive
22,O=C(C[C@@H]1C=C[C@H](NS(=O)(=O)c2ccccc2F)[C@@H](CO)O1)NCCCN1CCOCC1,inactive

row,Structure (SMILES),cytotoxicity call
1,Cc1noc(C)c1NC(=O)Nc1ccc2c(c1)CC(=O)N([C@@H](C)CO)C[C@@H](C)[C@H](CN(C)Cc1ccc(C(F)(F)F)cc1)O2,inactive
2,C[C@@H]1CN([C@H](C)CO)C(=O)c2cc(NC(=O)CCC(F)(F)F)ccc2O[C@@H](C)CCCCO[C@H]1CN(C)C(=O)C1CCCCC1,inactive
3,C[C@H]1CN([C@@H](C)CO)C(=O)c2cccc(NS(=O)(=O)c3ccc(Cl)cc3)c2O[C@H]1CN(C)Cc1ccc(Oc2ccccc2)cc1,inactive
4,O=C1c2ccccc2[C@@]2(Cc3ccccc3N(C3CC3)C2=O)[C@H](c2ccc(CO)cc2)N1Cc1ccccc1,active
5,CCC(C)(C)C(=O)C(=O)N1CCCC[C@H]1C(=O)O[C@@H](CCc1ccc(OC)c(OC)c1)c1cccc(OCC(=O)NCCc2ccc(O)cc2)c1,inactive
6,Cc1ccc(S(=O)(=O)Nc2ccc3c(c2)C(=O)N([C@H](C)CO)C[C@H](C)[C@@H](CN(C)Cc2ccc4c(c2)OCO4)OCCCC[C@H](C)O3)cc1,inactive
7,CC(=O)N[C@@H](CCC(=O)O)C(=O)O,inactive
8,C[C@H](CO)N1C[C@H](C)[C@H](CN(C)Cc2ccc(Cl)c(Cl)c2)Oc2ccc(NC(=O)Cc3ccccc3)cc2CC1=O,inactive
9,COc1ccc(COC[C@]23N=C4SCc5ccccc5CN4[C@H](c4ccccc4O2)[C@H]3CO[Si](C)(C)C(C)(C)C)cc1,inactive
10,COCC(=O)Nc1ccc2c(c1)OC[C@@H](C)N(Cc1ccccc1F)C[C@@H](C)[C@H](OC)CN(C)C2=O,inactive
11,C[C@H]1CCCCO[C@@H](CN(C)Cc2ccc(C(F)(F)F)cc2)[C@@H](C)CN([C@@H](C)CO)C(=O)c2cc(NC(=O)NC3CCCCC3)ccc2O1,active
12,CC(C)C[C@@H](NC(=O)CCN)C(=O)O,active
13,C[C@H]1CN([C@@H](C)CO)C(=O)c2cc(NC(=O)Cc3ccccc3)ccc2O[C@@H]1CN(C)S(=O)(=O)c1cn(C)cn1,inactive
14,CCNc1nc(NCC)nc(OCC#N)n1,inactive
15,COCC#Cc1ccc2c(c1)O[C@H](CN(C)C(=O)c1ccccc1F)[C@@H](C)CN([C@H](C)CO)S2(=O)=O,inactive
16,COCCN1C[C@H]2[C@@H](OC)CCN(S(=O)(=O)c3cn(C)cn3)[C@H]2C1,inactive
17,c1ccc(NC2CCCCC2)nc1,inactive
18,O=C(c1ccc(Cl)cc1)n1c2ccccc2c2ccccc21,active
19,Nc1nnc(SCC(=O)N2CCOCC2)[nH]1,inactive
20,C[C@@H]1CN([C@@H](C)CO)C(=O)c2cccc(NC(=O)Nc3ccc4c(c3)OCO4)c2O[C@@H]1CN(C)Cc1ccc(C(F)(F)F)cc1,inactive
21,CC(C)N1CCN(c2ccc(OCC3COC(Cn4cncn4)(c4ccc(Cl)cc4Cl)O3)cc2)CC1 (centres undefined),inactive
22,COc1ccc(CN(C)C[C@@H]2Oc3ccc(NC(=O)Nc4cccc5ccccc45)cc3C(=O)N([C@@H](C)CO)C[C@@H]2C)cc1,inactive

row,Structure (SMILES),cytotoxicity call
1,C[C@@H]1CN([C@H](C)CO)C(=O)c2cccc(NC(=O)Nc3ccc(F)cc3)c2O[C@@H]1CN(C)Cc1ccc(Oc2ccccc2)cc1,active
2,C[C@@H]1CN([C@@H](C)CO)C(=O)Cc2cc(NC(=O)C3CC3)ccc2O[C@@H]1CN(C)S(=O)(=O)c1cccs1,inactive
3,C[C@@H]1CCCCO[C@@H](CN(C)Cc2ccc(C(=O)O)cc2)[C@H](C)CN([C@H](C)CO)C(=O)c2cc(NS(=O)(=O)c3ccccc3)ccc2O1,inactive
4,C[C@@H]1CN([C@H](C)CO)C(=O)c2cc(NS(=O)(=O)c3cn(C)cn3)ccc2O[C@H]1CN(C)C(=O)NC1CCCCC1,inactive
5,COc1cc2c(NC3CCN(C(C)C)CC3)nc(N3CCC(F)(F)CC3)nc2cc1OCCCN1CCCC1,active
6,COc1ccc(CNCC(=O)O)cc1,inactive
7,C[N+](C)(C)CCCCCC[N+](C)(C)C.[Br-].[Br-],inactive
8,COc1ccc(cc1)S(=O)(=O)N1CC[C@]2(CC1)CN([C@H](CO)c1c2c2ccc(cc2n1C)OC)C(=O)CN(C)C,active
9,C[C@@H]1CN([C@@H](C)CO)C(=O)c2cc(NC(=O)CCN3CCOCC3)ccc2O[C@H]1CN(C)C(=O)Nc1ccc(F)cc1,inactive
10,COc1ccc(NC(=O)Nc2ccc3c(c2)C(=O)N([C@H](C)CO)C[C@H](C)[C@@H](CN(C)S(=O)(=O)c2ccc(C)cc2)OCCCC[C@@H](C)O3)cc1,inactive
11,COc1ccc(NC(=O)Nc2ccc3c(c2)C(=O)N([C@@H](C)CO)C[C@H](C)[C@H](CN(C)C(=O)CCC(F)(F)F)OCCCC[C@@H](C)O3)cc1,inactive
12,C[C@@H]1CN([C@H](C)CO)C(=O)c2cc(NC(=O)Cc3ccccc3)ccc2O[C@@H](C)CCCCO[C@@H]1CN(C)Cc1ccc(C(=O)O)cc1,inactive
13,C[C@H]1CCCCO[C@H](CN(C)C(=O)C2CCCCC2)[C@@H](C)CN([C@@H](C)CO)C(=O)c2cc(NC(=O)CCC(F)(F)F)ccc2O1,inactive
14,Cc1cccc(CN2CCN(C(c3ccccc3)c3ccc(Cl)cc3)CC2)c1.Cl.Cl (centres undefined),inactive
15,C[C@@H]1CN([C@H](C)CO)C(=O)Cc2cc(NC(=O)Nc3cccc4ccccc34)ccc2O[C@@H]1CN(C)Cc1ccncc1,active
16,COc1ccc(CN(C)C[C@@H]2OCCCC[C@H](C)Oc3ccc(NC(=O)Nc4ccc(C(F)(F)F)cc4)cc3C(=O)N([C@@H](C)CO)C[C@@H]2C)cc1,active
17,CCS(=O)(=O)N1CC[C@]2(CC1)CN([C@@H](CO)c1c2c2ccc(cc2n1C)OC)C(=O)Nc1c(noc1C)C,inactive
18,C[C@H]1CN([C@@H](C)CO)C(=O)Cc2cc(NC(=O)CCC(F)(F)F)ccc2O[C@H]1CN(C)Cc1ccc(C(F)(F)F)cc1,inactive
19,C[C@@H]1CN([C@H](C)CO)C(=O)c2cccc(NS(C)(=O)=O)c2O[C@H]1CN(C)Cc1ccc(C(=O)Nc2ccccc2N)cc1,inactive
20,C=C(C)COc1ccc([N+](=O)[O-])cc1,inactive
